aSyn UTR act = Activators working through SNCA 5'UTR binding (MLPCN); alpha-synuclein 5'UTR reporter, activators screen; activity score, % (tested at 7.5 µM), hits read low; 300,000 compounds, 7.1% hits; in the data active = activity score below about -60%
Active calls of the source: *. Only a sample is shown.

Cc1cc(N2CCOCC2)nc2cc(O)ccc12 was read as aSyn UTR act -136*.
For CCOC(=O)c1c(C)[nH]c(C2=NNC(=Nc3cccc(Cl)c3)SC2)c1C the results were aSyn UTR act -74*.
`O=C(Nc1ccc2oc(-c3ccc4ccccc4c3)nc2c1)c1ccc2c(c1)OCCO2` gave aSyn UTR act -113*.
Screening O=C(Cn1cnc2ccccc2c1=O)c1ccc(Cl)cc1 returned aSyn UTR act -90*.
CCN1CCN(C(=O)c2cc(COc3ccc(C(C)=O)cc3OC)on2)CC1 was read as aSyn UTR act -146*.
`O=C(O)C(=O)/C(=C\c1ccc(Cl)cc1)c1ccc2ccccc2n1` gave aSyn UTR act -226*.
`COc1cc(/C=C/C(=O)c2ccc(O)cc2)ccc1OCC#N` gave aSyn UTR act -134*.
Cc1cc2ncn(CCOc3ccccc3)c2cc1C was read as aSyn UTR act -168*.
Screening CN1CCCC1CCNc1ccc2sc3ccccc3c(=O)c2c1 (stereo not drawn) returned aSyn UTR act -114*.
`COc1ccc(-c2nnc(N(C)C(=O)c3ccno3)s2)cc1` gave aSyn UTR act -138*.
Screening O=C(NCc1csc(-c2cccs2)n1)C1CCCCC1 returned aSyn UTR act -67*.
`Cc1ccc(/C=C/c2nnc(-c3ccccc3)o2)cc1` gave aSyn UTR act -109*.
Screening Cc1cc(C)cc(N(C(=O)c2cc3ccccc3oc2=O)C2C=CS(=O)(=O)C2)c1 (stereo not drawn) returned aSyn UTR act -126*.
`Cc1nc2ccc(NC(=O)N3CCCCC3)cc2s1` gave aSyn UTR act -106*.
O=C(N/N=C/c1c[nH]c2ccccc12)C1COc2ccccc2O1 (stereo not drawn) was read as aSyn UTR act 76.
Screening Cn1cccc1/C=C1\Cc2ccccc2C1=O returned aSyn UTR act -142*.
Screening COc1ccc(CCNC(=O)Nc2ccccc2[N+](=O)[O-])cc1 returned aSyn UTR act -130*.
Cc1ccc(SCC(=O)c2c(C)nc3ccccn23)cc1 was read as aSyn UTR act -85*.
For CCOc1ccccc1-c1nc(-c2ccc(C)nc2OC)no1 the results were aSyn UTR act -207*.
`O=C1NC(c2ccccc2Br)=N/C1=C\c1ccco1` gave aSyn UTR act -165*.
Cc1cc(C)c2c(N)c3ccccc3nc2n1 was read as aSyn UTR act -623*.
CCn1nnnc1SCC(=O)Nc1nc2ccccc2s1 was read as aSyn UTR act -86*.
`COCC(=O)Nc1cc(C(=O)Nc2ccccc2)ccc1Cl` gave aSyn UTR act -79*.
For O=C(NN=C1C2CC3CC1CC(Cl)(C3)C2)c1ccccn1 the results were aSyn UTR act -137*.
O=C(CCNC(=O)c1ccc(Cl)cc1)NCCC1=CCCCC1 was read as aSyn UTR act -124*.
`CCCOC(=O)c1sc2nc3c(cc2c1N)C(=O)CCC3` gave aSyn UTR act -152*.
`O=C(NC1CCCCC1)c1cc2cc(Br)ccc2o1` gave aSyn UTR act -138*.
COc1cc2c(cc1OC)CN(C(=O)c1cc3ccccc3oc1=O)CC2 was read as aSyn UTR act -99*.
For c1ccc(-c2nnc(-c3ccccn3)s2)nc1 the results were aSyn UTR act 78.
Screening CCCOc1ccc(NC(=O)c2cc3cc(C)ccc3[nH]2)cc1 returned aSyn UTR act -71*.
For FCCCOc1ccc(/C=N/OCc2c(Cl)cccc2Cl)cc1 the results were aSyn UTR act -94*.
`Cc1nnc(SCc2nc3ccccc3s2)n1N` gave aSyn UTR act -145*.
Screening COc1ccc(/C=C2\N=C(SC)N(C)C2=O)cc1 returned aSyn UTR act -63*.
For N/C(=N\OC(=O)c1cccc(Br)c1)c1ccccc1 the results were aSyn UTR act -305*.
For COc1cnc(-c2ccccn2)nc1N(C)C the results were aSyn UTR act 99.
`COc1ccc(CCC(=O)NCCOc2ccccc2Cl)cc1` gave aSyn UTR act -92*.
`Cc1nn(C)c(C)c1C(C)NC(=O)c1cc(COc2ccc(F)c(F)c2)on1` (stereo not drawn) gave aSyn UTR act -68*.
`Cc1noc(C)c1C(=O)OCC(=O)c1cc(C)n(Cc2ccccc2Cl)c1C` gave aSyn UTR act -98*.
For Cc1cc(=O)oc2cc(Nc3ccccc3)ccc12 the results were aSyn UTR act -90*.
Cc1c(C(=O)O)cccc1-c1ccc(/C=N/Nc2ccc(Br)cc2)o1 was read as aSyn UTR act -145*.
`Cc1cc(C)nc(SC2=CS(=O)(=O)c3ccccc32)n1` gave aSyn UTR act -120*.
CCOC(=O)C1(Cc2ccccc2Cl)CCN(C(=O)CN2CCOC2=O)CC1 was read as aSyn UTR act -145*.
O=C(C1CCCCN1S(=O)(=O)c1ccccc1[N+](=O)[O-])N1CCCC1 (stereo not drawn) was read as aSyn UTR act -62*.
`COc1ccc(-c2cn3c(C)c(C(=O)NC(C)C)sc3n2)cc1` gave aSyn UTR act -78*.
Cc1ccc(OCC(=O)O/N=C(\N)c2ccncc2)cc1C was read as aSyn UTR act -129*.
For CCc1ccc2nc3nc(C)cc(C)c3c(N)c2c1 the results were aSyn UTR act -391*.
For CCOC(=O)c1sc(Nc2ccccc2)nc1C the results were aSyn UTR act -96*.
Screening CC(C)Sc1ccc(C(=O)Nc2ccc(F)cc2F)cn1 returned aSyn UTR act -140*.
For O=C(Cn1nnc(-c2ccccc2)n1)N1CCCCC1 the results were aSyn UTR act -70*.
Screening Cn1c(N)c(C(=O)/C=C/c2ccccc2)c(=O)[nH]c1=O returned aSyn UTR act -140*.
CCOCCCNC(=O)/C(C#N)=C/c1cc(Br)c(O)c(Br)c1 was read as aSyn UTR act -69*.
For Cc1ccc(CC(=O)c2ccc(Cl)cc2)cc1 the results were aSyn UTR act -83*.
`O=[N+]([O-])c1ccc(NNC(=S)Nc2ccccc2)cc1` gave aSyn UTR act -122*.
NC(=O)c1sc2nc3c(c(-c4ccc(Cl)cc4)c2c1N)CCCC3 was read as aSyn UTR act 66.
`CCCC(=O)N1c2ccccc2C(=C2SC(C(=O)OC)=C(C(=O)OC)S2)C(=S)C1(C)C` gave aSyn UTR act -88*.
O=C(c1ccco1)N1CCN(Cc2c(Cl)cccc2Cl)CC1 was read as aSyn UTR act -85*.
CN1CCN(C(=O)c2ccc(COc3ccc(C(C)(C)C)cc3)o2)CC1 was read as aSyn UTR act -99*.
Screening COc1ccccc1-c1cc(C(=O)NC(C)C)no1 returned aSyn UTR act -265*.
Cc1ccc(NC(=S)N=Nc2c(O)n(C)c3ccc(S(=O)(=O)N4CCOCC4)cc23)cc1 was read as aSyn UTR act 75.
Screening O=C1CN(c2nc(-c3cccs3)nc3sc4c(c23)CCCC4)CCN1 returned aSyn UTR act -109*.
COc1cccc(N2CCN(C(=O)c3ccc(CS(=O)c4ccccc4C)o3)CC2)c1 (stereo not drawn) was read as aSyn UTR act 108.
For Cc1csc(NC(=O)c2ccc(C)o2)n1 the results were aSyn UTR act -161*.
Screening COc1ccccc1N1CCN(C(=O)c2ccc3[nH]c(C)c(C)c3c2)CC1 returned aSyn UTR act 72.
For Cc1ccc2nc(N(CCN(C)C)C(=O)c3ccc4c(c3)OCCO4)sc2c1 the results were aSyn UTR act -110*.
Cc1ccc(C2=CC(c3cccs3)n3nnnc3N2)cc1 (stereo not drawn) was read as aSyn UTR act -187*.

High-throughput results (PubChem)
